The list is not random: actives were taken first. Their share in the collection is about 2.9%.
Exocytosis inh: blocks lytic granule exocytosis. TALL-104 LAMP-1 surface exposure, flow cytometry; cells stimulated with thapsigargin and PMA. inhibition, % at 10 µM. 360,000 compounds, 0.66% hits. AID 651702;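 active = inhibition above about 55%, limit read from the data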
GRK2 inh: human GRK2 inhibition via aptamer displacement; bead flow cytometry, FAM-aptamer displacement from GRK2; AID 488847; 330,000 compounds, 0.59% hits; inhibition of aptamer binding, % at 10 µM;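 active = inhibition of aptamer binding above 40%, roughly 3 SD of noise, on plates passing a quality check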;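 note: median bead fluorescence of bound FAM aptamer so fluorescent compounds give negative values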
Target sequence (P25098 whole entry, looked up): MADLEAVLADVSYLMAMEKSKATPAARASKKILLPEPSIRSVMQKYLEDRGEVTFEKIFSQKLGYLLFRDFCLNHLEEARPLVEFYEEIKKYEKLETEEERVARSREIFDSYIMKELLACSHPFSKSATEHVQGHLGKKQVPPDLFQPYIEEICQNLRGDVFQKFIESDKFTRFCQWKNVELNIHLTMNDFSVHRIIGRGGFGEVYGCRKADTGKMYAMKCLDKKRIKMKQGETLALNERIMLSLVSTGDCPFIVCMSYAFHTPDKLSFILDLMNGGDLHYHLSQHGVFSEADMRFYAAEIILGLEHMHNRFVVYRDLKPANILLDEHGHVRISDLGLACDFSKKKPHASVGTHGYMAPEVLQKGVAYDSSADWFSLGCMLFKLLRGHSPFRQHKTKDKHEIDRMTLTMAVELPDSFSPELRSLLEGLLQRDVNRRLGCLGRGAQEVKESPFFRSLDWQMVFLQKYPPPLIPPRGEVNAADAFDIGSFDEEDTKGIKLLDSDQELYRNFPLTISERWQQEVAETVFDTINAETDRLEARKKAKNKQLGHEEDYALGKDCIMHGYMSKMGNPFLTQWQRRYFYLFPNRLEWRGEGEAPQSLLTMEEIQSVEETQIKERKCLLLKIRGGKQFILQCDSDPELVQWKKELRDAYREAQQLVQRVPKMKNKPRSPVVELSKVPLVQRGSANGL
B2AR ag: agonists of human beta-2 adrenergic receptor inducing internalization; response, % (concentration not given with the values); 340,000 compounds, 0.43% hits; Am2.2-beta2AR cells, FAP receptor internalization, flow cytometry; AID 504454;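 active = response above a set limit, near 3 SD of response in nonfluorescent compounds, cut at about 42% in these data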
NadD block: blocks S. aureus nicotinate mononucleotide adenylyltransferase; purified NadD enzyme, colorimetric absorbance read-out; inhibition, % at 20 µM; 360,000 compounds, 0.78% hits; in the data active = inhibition above about 26%
PP1 inh: counter-screen for PP5 inhibitors: inhibitors of human PP1-alpha; purified PP1alpha, OMFP fluorescence; inhibition, % at 6.7 µM; 320,000 compounds, 0.9% hits; AID 2235;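 active = inhibition above the mean inhibition of all tested compounds plus 3 SD, computed separately for each screening campaign, cut at about 15% in these data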
NadD conf: confirmation of Staphylococcus aureus NadD inhibitors; AID 624309; shares compounds with NadD block; 2,000 compounds, 13% hits; purified S. aureus NadD, colorimetric enzyme assay; inhibition, % at 20 µM; in the data active = inhibition mostly above about 42%, no sharp cut-off; inactive = mostly below about 42%
Numbers stand for hits.

Results for Cc1nc(/N=C(\N)NC(=O)N2c3ccccc3Sc3ccccc32)nc2ccccc12 ?
Exocytosis inh: inactive; GRK2 inh: inactive; B2AR ag: inactive; NadD block: 31; PP1 inh: inactive; NadD conf: inactive

How did CC1(C)CC(=O)C=C(c2ccccc2-c2ccc3cc[nH]c3c2)C1=O do in these assays?
Exocytosis inh: inactive; NadD block: inactive

What do the screens show for `Cc1nc(C)c(C(=O)OCC(=O)Nc2ccc(C)c(C)c2)s1`?
Exocytosis inh: inactive; NadD block: inactive

What do the screens show for `Cc1ccc(-n2c(O)c(C=Nc3ccccc3-c3n[nH]c(=S)[nH]c3=O)c3ccccc3c2=O)cc1C`?
Exocytosis inh: inactive; B2AR ag: inactive; NadD block: 38.6; NadD conf: 61.9

What do the screens show for `COC(=O)[C@H](CC(C)C)N1Cc2cc(OC)cc(OC)c2-c2ccccc2S1(=O)=O`?
Exocytosis inh: inactive; GRK2 inh: inactive; B2AR ag: inactive; NadD block: 37; NadD conf: 48

Results for CSc1ccc(/C=C/C(=O)OCC(=O)c2ccc[nH]2)cc1 ?
Exocytosis inh: inactive; GRK2 inh: inactive; B2AR ag: inactive; NadD block: inactive; PP1 inh: inactive

What do the screens show for `Cn1c(SCC(=O)N2CCOCC2)nc2c(c1=O)SCC2`?
Exocytosis inh: inactive; GRK2 inh: inactive; B2AR ag: inactive; NadD block: inactive; PP1 inh: inactive

Results for Cc1ccc(NC(=O)N(Cc2ccc3c(c2)OCO3)Cc2cc3cc4c(cc3[nH]c2=O)OCCO4)cc1 ?
Exocytosis inh: inactive; GRK2 inh: inactive; B2AR ag: inactive; NadD block: 34; PP1 inh: inactive; NadD conf: inactive

How did Cc1ccc(-n2c(O)c(C=Nc3ccccc3-c3n[nH]c(=S)[nH]c3=O)c3ccccc3c2=O)c(C)c1 do in these assays?
Exocytosis inh: inactive; GRK2 inh: inactive; B2AR ag: inactive; NadD block: 32.0; PP1 inh: inactive; NadD conf: inactive

Results for COCCCn1c(=O)c2sccc2n(Cc2ccc(C)cc2)c1=O ?
Exocytosis inh: inactive; GRK2 inh: inactive; B2AR ag: inactive; NadD block: inactive; PP1 inh: inactive

How did CN1C2=C(C(=O)CC(C)(C)C2)C(c2cccs2)C2=C1CC(C)(C)CC2=O do in these assays?
Exocytosis inh: inactive; GRK2 inh: inactive; B2AR ag: inactive; NadD block: inactive; PP1 inh: inactive

Results for C/C(=N\Nc1nnc(-c2ccccc2)c(-c2ccccc2)n1)c1cccc([N+](=O)[O-])c1 ?
Exocytosis inh: inactive; GRK2 inh: inactive; B2AR ag: inactive; NadD block: 33; PP1 inh: inactive; NadD conf: inactive

How did Cc1ccc(C(=O)c2oc3ccccc3c2NC(=O)c2cc(-c3ccccc3O)n[nH]2)cc1 do in these assays?
Exocytosis inh: inactive; GRK2 inh: inactive; B2AR ag: inactive; NadD block: 34; PP1 inh: inactive; NadD conf: inactive

What do the screens show for `C=C(C)C1CC=C(C)/C(=N\NC(=O)CNc2cccc3ccccc23)C1` (centres undefined)?
Exocytosis inh: inactive; GRK2 inh: inactive; B2AR ag: inactive; NadD block: 36.7; PP1 inh: inactive; NadD conf: inactive

How did Cn1nc(C(=O)NCCOc2ccccc2)c2ccccc2c1=O do in these assays?
Exocytosis inh: inactive; GRK2 inh: inactive; B2AR ag: inactive; NadD block: inactive; PP1 inh: inactive

What do the screens show for `Cc1ccc(NC(=S)N2CCN(S(=O)(=O)c3ccc(F)cc3)CC2)cc1`?
Exocytosis inh: inactive; GRK2 inh: inactive; B2AR ag: inactive; NadD block: inactive

What do the screens show for `CN1CCN(C(=O)C[C@H]2C[C@H]3c4cc(NC(=O)NC5CCCCC5)ccc4O[C@H]3[C@@H](CO)O2)CC1`?
Exocytosis inh: inactive; NadD block: inactive

What do the screens show for `O=C(Cn1c2ccccc2c(=O)c2ccccc21)N/N=C/c1cc([N+](=O)[O-])ccc1N1CCCCCC1`?
Exocytosis inh: inactive; GRK2 inh: inactive; B2AR ag: inactive; NadD block: 50; PP1 inh: inactive; NadD conf: inactive

What do the screens show for `COc1ccc(N/C=C2\CCc3ccccc3C2=O)cc1`?
Exocytosis inh: inactive; GRK2 inh: inactive; B2AR ag: inactive; NadD block: inactive; PP1 inh: inactive

How did CCOc1cc(/C=N/Nc2nc(Nc3ccccc3)nc(N3CCCCC3)n2)ccc1OCC(=O)O do in these assays?
Exocytosis inh: inactive; GRK2 inh: inactive; B2AR ag: inactive; NadD block: 33; PP1 inh: inactive; NadD conf: inactive

What do the screens show for `COc1cc(/C=C(\C#N)c2nc3ccccc3[nH]2)c([N+](=O)[O-])cc1OCc1ccccc1`?
Exocytosis inh: inactive; GRK2 inh: inactive; B2AR ag: inactive; NadD block: 40; PP1 inh: inactive; NadD conf: inactive

How did Cc1ccc(-c2[nH]c3cc(C(=O)NCCCn4ccnc4)ccc3c(=O)c2O)cc1 do in these assays?
Exocytosis inh: inactive; GRK2 inh: inactive; B2AR ag: inactive; NadD block: 54.4; PP1 inh: inactive; NadD conf: inactive

What do the screens show for `CC(C)c1ccc(OCC(=O)NNC(=S)NC(=O)c2cccs2)c(Br)c1`?
Exocytosis inh: inactive; GRK2 inh: inactive; B2AR ag: inactive; NadD block: 25.4; PP1 inh: inactive; NadD conf: inactive

Results for Cc1ccc(C(=O)c2oc3ccccc3c2NC(=O)c2cc(-c3cc(C)ccc3O)n[nH]2)cc1 ?
Exocytosis inh: inactive; GRK2 inh: inactive; B2AR ag: inactive; NadD block: 39; PP1 inh: inactive; NadD conf: inactive

Results for CCC(Oc1ccccc1)C(=O)Nc1ccc(C)c(S(=O)(=O)N2CCOCC2)c1 (centres undefined) ?
Exocytosis inh: inactive; GRK2 inh: inactive; B2AR ag: inactive; NadD block: inactive; PP1 inh: inactive

Results for COc1ccccc1NS(=O)(=O)c1cc(C(=O)Nc2ccc(S(=O)(=O)Nc3onc(C)c3C)cc2)ccc1C ?
Exocytosis inh: inactive; B2AR ag: inactive; NadD block: inactive

What do the screens show for `Oc1ccc2ccccc2c1/C=C/c1ccc2c(Br)cc(Br)c(O)c2n1`?
Exocytosis inh: inactive; B2AR ag: inactive; NadD block: 58; NadD conf: inactive

What do the screens show for `O=C(N=Nc1c(O)[nH]c2ccccc12)c1ccccc1NS(=O)(=O)c1cccs1`?
Exocytosis inh: inactive; GRK2 inh: inactive; B2AR ag: inactive; NadD block: inactive; PP1 inh: inactive

Results for CCOc1ccccc1-c1cc(C(=O)N/N=C/c2ccc3c(c2)OCO3)c2ccccc2n1 ?
Exocytosis inh: inactive; B2AR ag: inactive; NadD block: 35.2; NadD conf: inactive

Results for C=C(C)[C@H]1CC=C(C)/C(=N/NC(=O)CNc2ccccc2OC)C1 ?
Exocytosis inh: inactive; GRK2 inh: inactive; B2AR ag: inactive; NadD block: inactive; PP1 inh: inactive

What do the screens show for `O=C(O)c1ccc(Cl)c(NCc2cccs2)c1`?
Exocytosis inh: inactive; GRK2 inh: inactive; B2AR ag: inactive; NadD block: inactive; PP1 inh: inactive

High-throughput results (PubChem BioAssay)
